# Results: PubChem BioAssay AID588689 (Southern Research Specialized Biocontainment Screening …, 2011)
# Screen size: about 340,000 compounds; about 1,000 (0.29%) were called active. Rule as the data show it: inconclusive = inhibition above about 29% without an active follow-up result; inactive = below that. These entries were drawn from the full list. Entries with a potency or affinity are not part of this list.
# Molecular target: Genome polyprotein (Dengue virus type 2 (strain 16681-PDK53)) (UniProt P29991)
# Experiment: flavivirus cap methylation enzyme inhibition – biochemical, confirmation dose response, primary screen (AID 588689)
# Details: Dengue-2 NS5 methyltransferase capping enzyme assay, at 25 µM, stronger effect = higher value
SMILES,inhibition,inhibition (measured here: pilot screen replicate inhibition)
Cc1ccccc1CS(=O)(=O)c1ncc(Cl)c(C(=O)Nc2ccc(F)cc2)n1,-55.8% (inactive),
CC(=O)Nc1ccc(NC(=O)c2nc(S(=O)(=O)Cc3ccccc3)ncc2Cl)cc1,-50.4% (inactive),
Cc1nnc(NC(=O)c2nc(S(=O)(=O)Cc3ccccc3C)ncc2Cl)s1,27.3% (inactive),
Cc1nnc(NC(=O)c2nc(S(=O)(=O)Cc3ccccc3)ncc2Cl)s1,19.6% (inactive),
COC(=O)c1ccc(NC(=O)c2nc(S(=O)(=O)Cc3cccc(C)c3)ncc2Cl)cc1,-59.7% (inactive),
Cc1cccc(CS(=O)(=O)c2ncc(Cl)c(C(=O)NCc3ccccc3)n2)c1,-74.2% (inactive),
Cc1ccc(NC(=O)c2nc(S(=O)(=O)Cc3ccccc3)ncc2Cl)cc1,-43.4% (inactive),
CSc1ncc(Cl)c(C(=O)Nc2nnc(SC)s2)n1,5.42% (inactive),
O=C(c1cc(-c2ccc(Br)cc2)nc2ccccc12)N1CCC1,-2.19% (inactive),
COc1ccccc1N1CCN(C(=O)c2oc3c(c2C)C(=O)CC(C)(C)C3)CC1,4.65% (inactive),
O=C(N/N=C/C(Cl)=C\c1ccccc1)c1cnccn1,-6.4% (inactive),
C=CC[C@H](CC(=O)N[C@H](CO)Cc1ccccc1)C(=O)N[C@@H](COC(=O)[C@H](CC=C)CC(=O)OC(C)(C)C)Cc1c[nH]c2ccccc12,-0.83% (inactive),
COc1ccc(/C=C2/SC(=O)N(CCC(=O)Nc3ccc(S(=O)(=O)Nc4nccs4)cc3)C2=O)cc1,-5.09% (inactive),
O=C(/C(=C(/[O-])c1ccccc1)[n+]1ccccc1)c1ccc([N+](=O)[O-])cc1,3.25% (inactive),
CCCc1ncc(CN2CCCCC2C(=O)Nc2ccc(Oc3ccccc3)nc2)cn1 (stereo not drawn),-5.15% (inactive),
CCCCn1c(N)c(N(C)C(=O)c2cn(-c3ccccc3)nc2-c2ccccc2)c(=O)[nH]c1=O,-2.61% (inactive),
NS(=O)(=O)c1ccc2nc(NC(=O)Nc3ccc(F)cc3)sc2c1,-9.52% (inactive),
O=C(Nc1ccc(Cl)c(S(=O)(=O)N2CCOCC2)c1)c1cccs1,-1.55% (inactive),
Cc1cccc(CS(=O)(=O)c2ncc(Cl)c(C(=O)Nc3c(C)cccc3C)n2)c1,-57.4% (inactive),
CC(=O)Nc1ccc(NC(=O)c2nc(S(=O)(=O)Cc3cccc(C)c3)ncc2Cl)cc1,-42.6% (inactive),
O=C(Nc1ncccc1O)c1ccc2c(c1)OCO2,0.74% (inactive),

SMILES,inhibition,inhibition (measured here: pilot screen replicate inhibition)
Cc1cc(Cl)ccc1OCC(=O)Nc1ccccc1C(=O)N1CCOCC1,5.18% (inactive),
O=C1CC(c2ccccc2)NC(=S)N1 (stereo not drawn),3.85% (inactive),
O=C1NC(=S)NC1(c1ccccc1)c1ccccc1,-4.65% (inactive),
CCCSc1nc(O)c(C2OC(=O)c3c2ccc(OC)c3OC)c(=O)n1-c1ccccc1 (stereo not drawn),11.7% (inactive),
CCCCSc1nc(O)c(C2OC(=O)c3c2ccc(OC)c3OC)c(=O)n1C (stereo not drawn),-5.49% (inactive),
CCCCSc1nc(O)c(C2OC(=O)c3c2ccc(OC)c3OC)c(=O)n1-c1ccccc1 (stereo not drawn),17.6% (inactive),
CCSc1nc(O)c(C2OC(=O)c3c2ccc(OC)c3OC)c(=O)n1CC (stereo not drawn),6.79% (inactive),
Cc1cc2c3c([nH]c2cc1S(=O)(=O)NCc1ccc(CN2CCCCCC2)o1)CCCC3=O,-7.25% (inactive),
Cc1ccc(S(=O)(=O)N/N=C/c2ccc(O)c(O)c2)cc1[N+](=O)[O-],0.74% (inactive),
CCN(CC)CCNC(=O)c1ccc(NC(=O)c2cc(S(=O)(=O)N3CCCCC3)ccc2N2CCOCC2)cc1,-2.25% (inactive),
COc1ccc(-n2cccc2C=O)cc1,-11.6% (inactive),
COc1cc(/C=C2\C(C)=C(C#N)c3nc(N)c(C#N)c(C)c32)ccc1OCC(=O)O,-6.96% (inactive),
Cc1cc2nc(/C(C#N)=C\c3ccc(-c4ccccc4C(=O)O)o3)[nH]c2cc1C,-2.36% (inactive),
Cc1cc2nc3s/c(=C/c4ccc(-c5ccccc5C(=O)O)o4)c(=O)n3c2cc1C,-33.6% (inactive),
CCOC(=O)CSc1nc(N)c(C#N)c(-c2ccc(OCC)cc2)c1C#N,-3.48% (inactive),
O=C1OC(c2ccccc2)=CC1=Cc1ccccc1O,-6.29% (inactive),
CC1CCCC(NC(=O)C2N(CCCN3CCCC3)C(=O)C3C(C(=O)Nc4ccc(Cl)cc4)C4C=CC32O4)C1C (stereo not drawn),-9.14% (inactive),
Cc1cc(C)cc(NC(=O)COC(=O)Cc2ccccc2F)c1,-2.95% (inactive),
CS(=O)(=O)NCc1nnc(SCc2c(F)cccc2Cl)o1,-7.53% (inactive),
C=CCn1c(SCC(=O)/C(C#N)=C(\C)N)nnc1C1CCCCC1,-2.77% (inactive),
CCN(C[C@H]1N[C@@](C)(C(=O)OC)[C@H]2C(=O)N(C)C(=O)[C@@H]12)S(=O)(=O)c1ccc(OC(F)(F)F)cc1,-7.6% (inactive),0.305%

SMILES,inhibition,inhibition (measured here: pilot screen replicate inhibition)
Cc1ccc(S(=O)(=O)NN2C(=O)/C(=C/c3ccc(F)cc3)SC2=S)cc1,9.54% (inactive),
Cc1ccc(S(=O)(=O)NN2C(=O)/C(=C/c3cccnc3)SC2=S)cc1,14.3% (inactive),
O=C1/C(=C\c2ccc(Br)cc2)SC(=S)N1NS(=O)(=O)c1ccccc1,-8.31% (inactive),
CC(=O)N1C(=O)/C(=C2\SC(=S)N(NS(=O)(=O)c3ccc(C)cc3)C2=O)c2ccccc21,5.31% (inactive),
O=C1/C(=C/C=C/c2ccco2)SC(=S)N1NS(=O)(=O)c1ccccc1,64.5% (inactive),
O=C1/C(=C/c2ccccn2)SC(=S)N1NS(=O)(=O)c1ccccc1,8.55% (inactive),
O=S(=O)(NCc1nc2ccccc2[nH]1)c1ccccc1,-2.6% (inactive),
O=C(NC1CC1)C1=C[C@@H](c2csc3ccccc23)C[C@@H](OCc2ccc(CO)cc2)O1,-6.54% (inactive),
O=C(COC(=O)C1CC2CCCC(C1)C2=O)Nc1nc(-c2ccc(F)c(F)c2)cs1 (stereo not drawn),11% (inactive),
CN(C)C(=O)c1ccc(NC(=O)c2cccc(S(=O)(=O)N3CCCc4ccccc43)c2)cc1,4.32% (inactive),
CC(NC(=O)c1cccnc1)C(c1cccs1)N1CCOCC1 (stereo not drawn),0% (inactive),
CSc1cccc(NC(=O)C2CCN(S(=O)(=O)c3cnc[nH]3)CC2)c1,-4.39% (inactive),
COc1cccc(CNC(=O)c2cccc(NC(=O)C3=C(C)OCCS3)c2)c1,-1.39% (inactive),
O=C(Nc1cccc([N+](=O)[O-])c1)N1CCCCCC1,-0.65% (inactive),
CC(C)OCCCNC(=O)c1ccc(NS(C)(=O)=O)cc1,0% (inactive),
Cc1cc(C)c(C(=O)c2ccccc2)c(C)c1,-9.32% (inactive),
O=S(=O)(c1ccccc1)N1CCC2(CC1)CO2,-6.64% (inactive),
O=C1/C(=C/c2cccnc2)SC(=S)N1NS(=O)(=O)c1ccccc1,5.88% (inactive),
CCN1C[C@@H]2[C@@H]3C(=O)N(C)C(=O)[C@@H]3[C@](Cc3ccccc3)(C1=O)N2C(=O)c1ccccc1,1.65% (inactive),
CC(=O)C1=C(O)C(=O)N(c2ccc(C)cc2)C1c1ccc([N+](=O)[O-])cc1 (stereo not drawn),2.73% (inactive),
COc1cc(CN2CCCCCC2)c([N+](=O)[O-])cc1OC,0% (inactive),

SMILES,inhibition,inhibition (measured here: pilot screen replicate inhibition)
COc1ccc(Cl)cc1NC(=O)CN(C)C(=O)c1ccc(OCc2ccccc2)c(OC)c1,-1.46% (inactive),
O=C(CCCN1C(=O)/C(=C/c2ccccc2Cl)SC1=S)NNC(=O)c1ccc(Cl)cc1,28.1% (inactive),
CN1CCN(C(=O)CCN2C(=O)/C(=C\c3ccc(Cl)cc3Cl)SC2=S)CC1,0% (inactive),
O=C(COc1ccc(Cl)cc1Cl)NN1C(=O)/C(=C\c2ccc(Cl)cc2)SC1=S,0% (inactive),
O=C(CCCN1C(=O)/C(=C/c2ccccc2Cl)SC1=S)NNC(=O)c1ccc(Cl)cc1Cl,3.09% (inactive),
O=S(=O)(c1ccc(Cl)cc1)n1c(Cc2ccccc2)nc2ccccc21,-6.41% (inactive),
CC(C)N(CC#CCC(O)(c1ccccc1)c1ccccc1)C(C)C,-5.16% (inactive),
Cc1ccc(Cl)cc1NC(=O)CN1C(=O)NC2(CCCCCC2)C1=O,3% (inactive),
COCCNC(=O)CCn1nc(-c2ccc(C)cc2)c2ccccc2c1=O,-3.27% (inactive),
NC(=O)c1sc2cc(C(F)(F)F)cnc2c1-c1ccccc1,1.48% (inactive),
NC(=O)CC(NC(=O)c1ccccc1)c1ccc(NCCCN2CCCC2=O)c([N+](=O)[O-])c1 (stereo not drawn),-0.79% (inactive),
CO[C@H]1C=CO[C@@]2(C)Oc3c(C)c(O)c4c(O)c(c(C=NN5CCN(C)CC5)c(O)c4c3C2=O)NC(=O)C(C)=CC=C[C@H](C)[C@H](O)[C@@H](C)[C@@H](O)[C@@H](C)[C@H](OC(C)=O)[C@@H]1C,-3.66% (inactive),
CO[C@H]1/C=C/O[C@@]2(C)Oc3c(C)c(O)c4c(O)c(c(C=NN5CCN(C)CC5)c(O)c4c3C2=O)NC(=O)/C(C)=C\C=C\[C@H](C)[C@H](O)[C@@H](C)[C@@H](O)[C@@H](C)[C@H](OC(C)=O)[C@@H]1C,6.59% (inactive),
C=CCOc1ccc(/C=N/NC(=O)C(C)Sc2ccccn2)cc1OC (stereo not drawn),-7.22% (inactive),
Cc1ccc(S(=O)(=O)N(C)C)cc1NC(=O)COC(=O)C1(c2ccccc2)CC1,-4.44% (inactive),
O=[N+]([O-])c1cccc(S(=O)(=O)Nc2ccc(S(=O)(=O)Nc3nccs3)cc2)c1,-3.24% (inactive),
O=[N+]([O-])c1ccccc1S(=O)(=O)Nc1ccc(S(=O)(=O)Nc2nccs2)cc1,3.56% (inactive),
C/C(=N\NC(=O)c1cc(C)nc2ccccc12)c1ccccn1,-2.29% (inactive),
CC(=O)NC1=NN(C(C)=O)C(c2ccc(C(C)C)cc2)S1 (stereo not drawn),0.65% (inactive),
